Source: PubChem BioAssay (National Center for Advancing Translational Sciences (NCATS))
FLuc counter: inhibits or activates purified firefly luciferase, miR-21 counter-screen; P08659; purified FLuc, Km substrates, luminescence inhibition; Potency, µM (highest dose often 57.5 µM), without a hit: at the top dose activity change, negative = inhibition, usual class: inhibitors; 360,000 compounds, 6.9% hits; AID 588342;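 further: plate controls were vehicle for no effect and reference inhibitor for full effect; nearly all actives have a fitted effect of over 55% in size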
Target sequence (P08659 whole entry, looked up): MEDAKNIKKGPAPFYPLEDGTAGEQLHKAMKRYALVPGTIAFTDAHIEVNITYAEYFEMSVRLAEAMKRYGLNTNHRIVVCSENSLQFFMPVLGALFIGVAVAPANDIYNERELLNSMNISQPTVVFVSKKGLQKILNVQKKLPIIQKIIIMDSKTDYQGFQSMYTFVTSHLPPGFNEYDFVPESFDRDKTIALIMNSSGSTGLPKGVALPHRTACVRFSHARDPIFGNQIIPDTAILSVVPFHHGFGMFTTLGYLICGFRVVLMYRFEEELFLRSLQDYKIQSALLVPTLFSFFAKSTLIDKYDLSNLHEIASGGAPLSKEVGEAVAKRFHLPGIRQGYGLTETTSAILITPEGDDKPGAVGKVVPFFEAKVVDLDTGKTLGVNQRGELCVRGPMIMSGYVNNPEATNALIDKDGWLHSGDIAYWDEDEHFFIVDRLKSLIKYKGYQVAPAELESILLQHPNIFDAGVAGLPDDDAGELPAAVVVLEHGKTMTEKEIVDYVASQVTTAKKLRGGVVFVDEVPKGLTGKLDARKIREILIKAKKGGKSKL
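Biochemical qHTS of compounds, final roughly 60 µM downward over six points, against 10 nM purified firefly luciferase using Km concentrations of substrates (10 uM D-luciferin, 10 uM ATP) in Tris acetate pH 7.5 buffer; luminescence output.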
NPC1 promoter act: activates the NPC1 promoter; Huh7 NPC1 promoter luciferase reporter, 24 h; Potency, µM (highest dose often 9.22 µM), without a hit: at the highest dose activation, most hits filed as activators; 320,000 compounds, 2.4% hits; further: % of control where 0% means no effect; nearly all actives have a fitted effect of over 60% in size
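In 1536-well qHTS, Huh7 cells harboring an NPC1 promoter–luciferase construct received compound for 24 h; activation was quantified by luminescence following luciferase reagent addition.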
SMN2 splice enh: increases expression of the SMN2 splice variant. Potency, µM (highest dose often 46.1 µM), inactives show at the highest dose activity change, positive = activation, most hits filed as activators. HEK293 SMN2-luciferase splicing reporter, luminescence, 30-36 h. 210,000 compounds, 2.8% hits. AID 1458; further: % of control where 0% means no effect; nearly all actives have a fitted effect of over 55% in size
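qHTS luciferase splicing reporter: luminescence rises when SMN2 exon 7 is included in transfected HEK293 cells. Compound exposure lasted 30-36 h at 37C, with 4.5 mM final sodium butyrate as control, followed by a ONE-Glo read.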
ELG1 genotox: induces genotoxicity in HEK293T cells with luciferase-tagged ELG1; 330,000 compounds, 1.3% hits; Potency, µM (doses to about 46 µM), for the others: at the highest dose activity change, positive = activation, hits mostly activators; HEK293T ELG1-luciferase reporter, luminescence, 16 h; AID 504466; further: % of control where 0% means no effect; nearly all actives have a fitted effect of over 60% in size
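Reporter readout depends on ELG1 protein level, which increases with genetic stress. After 16 hr compound exposure at 37 °C, luciferase activity was quantified using ONE-Glo.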
Rab9 promoter act: activators of Rab9 promoter; Potency, µM (top dose mostly 9.22 µM), for the others: at the top dose activation, negative = inhibition, usual class: activators; 320,000 compounds, 2.8% hits; Huh7 Rab9 promoter-luciferase reporter, luminescence, 24 h; further: % of control where 0% means no effect; nearly all actives have a fitted effect of over 60% in size
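Stable Rab9-luc Huh7, 1500 cells/well, 2 h settle; cmpd in DMSO, 24 h, 37 °C/5% CO2; luciferase reagent 10 min RT; luminescence.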
Luc counter: counter-screen: inhibitors of Kinase-Glo firefly luciferase; Q27757; AID 1379; 200,000 compounds, 0.28% hits; Kinase-Glo luciferase, ATP luminescence, 8 min; Potency, µM (top dose mostly 38.3 µM), inactives show top-dose activity change, negative = inhibition, hits mostly inhibitors; further: on the % scale 0 is the no-effect control and ±100 the full control effect; nearly all actives have a fitted effect of over 60% in size
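Substrate mix (final 50 mM imidazole pH 7.2, 50 mM KCl, 7 mM MgCl2, 10 uM ATP, 0.01% Tween 20, 0.05% BSA) plus pin-tool compound, then Kinase-Glo detection mix; 8 min ambient, luminescence read.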
An asterisk follows results filed as active; ? = inconclusive; / = not tested or not shown; [ ] = remark or other dose. Most compounds without a hit are left out; they make up all but 7.5% or so of the library. The call rests on the fitted dose curve; in most records, active means well fitted curve in the direction sought with a large enough effect; inconclusive means small, poorly fitted or top-dose-only effect, or another doubt; inactive means no such curve, though single readings can be large; an effect the other way counts as inactive or inconclusive. Potency means the concentration at half of the fitted maximal effect.

SMILES	FLuc counter	NPC1 promoter act	SMN2 splice enh	ELG1 genotox	Rab9 promoter act	Luc counter
COC(=O)Cn1nnc2c(cnn2-c2ccccc2)c1=O	-7%	-2%	/	8%	19%	-3%
CCC(CC)C(=O)Nc1cccc(-c2cn3cccnc3n2)c1	-8%	/	/	/	/	/
O=C(Nc1ccc(N2CCCCC2)cc1)C(Cl)c1ccccc1 (stereo not drawn)	3µM*	?	16%	10µM*	0%	-20%
COc1ccc(S(=O)(=O)CC(=O)Nc2nnc(C(F)(F)F)s2)cc1	6%	-3%	/	-2%	7%	/
CSCCC(NC(=O)COc1ccccc1)C(=O)NCCOc1ccccc1 (stereo not drawn)	3%	0%	/	-1%	6%	/
Cc1c(C(=O)NCc2ccc(Cl)cc2)sc2nc3n(c(=O)c12)CCC3	-11%	/	/	/	/	/
O=C(CCN1C(=O)/C(=C/c2ccc(Cl)cc2)SC1=S)Nc1cccc(C(=O)O)c1	15µM*	2%	/	-4%	-3%	/
COc1ccc(-c2cc(CCCC(=O)NCCc3ccccc3)no2)cc1	7.6µM*	?	/	6%	?	/
O=C(Nc1ccc(Cl)cc1)C1C2C=CC3(O2)C1C(=O)N(CCN1CCCCC1)C3C(=O)NC1CCCCC1 (stereo not drawn)	1%	0%	/	-5%	0%	/
COc1ccc(NC(=O)c2ccc3ccccc3c2)cc1	0.85µM*	0.71µM*	/	2.3µM*	0.71µM*	/
C=C(C)C1CC=C(C)/C(=N/NC(=O)C2CC2c2ccccc2)C1 (stereo not drawn)	-2%	-4%	-13%	-2%	-4%	0%
Cc1c2cn[nH]c(=O)c2c(C)n1-c1ccccc1	6µM*	3%	/	18%	4%	/
O=C(O)/C(=N/NC(=O)c1ccc(Cl)cc1)c1ccccc1	17µM*	-5%	/	7%	2%	/
Cc1ccc(-c2csc(NC(=O)COC(=O)c3cccc(S(=O)(=O)N4CCOCC4)c3)n2)cc1	11µM*	3.2µM*	/	?	2.5µM*	/
COC(=O)c1cccc(NC(=O)c2cnccn2)c1	-9%	19%	/	2%	?	/
COC(=O)c1ccc(NC(=O)CSc2ccccn2)cc1	?	2%	-14%	?	13%	-2%
CC(Oc1ccc([N+](=O)[O-])cc1)C(=O)NCC1CCCO1 (stereo not drawn)	5%	-1%	/	5%	-3%	/
CC(C)(C)N(Cc1ccccc1)C(=O)COC(=O)/C=C/c1ccc2c(c1)OCO2	7%	-4%	/	3%	0%	/
O=C(COC(=O)C(Cc1ccccc1)NC(=O)c1ccc(Cl)cc1)c1ccc(Cl)cc1 (stereo not drawn)	?	-4%	-12%	0%	-2%	0%
CC1CCCC(NC(=O)CN2C(=O)NC(c3ccccc3)(c3ccccc3)C2=O)C1C (stereo not drawn)	0%	-2%	/	-3%	-2%	/
Cc1cccc(NC(=O)c2cnc3sccn3c2=O)c1	3.4µM*	0.89µM*	/	?	0.45µM*	/
Cc1ccc(S(=O)(=O)NC(CC(C)C)C(=O)NCC(c2ccco2)N2CCCCC2)cc1 (stereo not drawn)	19µM*	0%	/	?	1%	/
Cc1ccc2nc(-c3ccccc3)cc(C(=O)NCC3CCCO3)c2c1 (stereo not drawn)	5.4µM*	-1%	/	-8%	1%	/
NC(=O)c1ccccc1N/C=C/C(=O)c1ccc(Cl)cc1	0.24µM*	0.4µM*	8.9µM*	?	0.4µM*	?
COc1cc([N+](=O)[O-])ccc1NC(=O)C[n+]1ccccc1	-1%	1%	-5%	0%	2%	2%
SMILES	FLuc counter	NPC1 promoter act	SMN2 splice enh	ELG1 genotox	Rab9 promoter act	Luc counter
O=[N+]([O-])c1ccc(O)c(N=Cc2sc3ccccc3c2O)c1	11µM*	15%	-77%	13%	-17%	-23%
CCC1CCCCN1C(=O)CSc1nnc(-c2cccs2)o1 (stereo not drawn)	17µM*	?	?	6.5µM*	3.2µM*	-3%
O=C(c1ccco1)N1N=C(c2ccccc2)CC1c1ccc2nccnc2c1 (stereo not drawn)	17µM*	-3%	/	3%	-1%	/
CCc1nnc(NC(=O)c2cc(Cl)ccn2)s1	15µM*	2.2µM*	/	16µM*	2.5µM*	/
Cn1cccc1/C=C1/SC(=S)N(CC(=O)O)C1=O	?	1%	79%	0%	-2%	1%
COc1cccc(-c2nnn(CC(C)=O)n2)c1	6.7µM*	2.8µM*	13µM*	?	2.5µM*	-7%
CC(=O)c1cccc(NC(=O)c2cc3nc(-c4ccc(Br)cc4)cc(C(F)(F)F)n3n2)c1	3%	/	/	/	/	/
COC(=O)c1ccccc1NC(=O)c1ccc(-c2cccc(Cl)c2)o1	3%	?	10µM*	?	19%	-1%
CCC(C)NS(=O)(=O)c1ccc(NC(=O)c2cccs2)cc1 (stereo not drawn)	-1%	-8%	/	-2%	-2%	-2%
CN(c1ccccc1)c1ccc(/C=N/N2CCOCC2)cc1	1.7µM*	1.8µM*	7.9µM*	18µM*	1.3µM*	-1%
O=C(Cn1cnc2c(nc3n2CCCCC3)c1=O)Nc1ccc(F)c(Cl)c1	-8%	/	/	/	/	/
CC1CCCCN1S(=O)(=O)c1ccc2[nH]c(=O)cc(C(=O)NCCc3ccc(Cl)cc3)c2c1 (stereo not drawn)	0%	/	/	/	/	/
Cc1ccc(C)c(SCC(=O)Nc2cccnc2Cl)c1	2%	-3%	-18%	-1%	0%	-1%
O=c1oc2ccccc2nc1/C=C(O)/C=C\c1ccccc1	-17%	10%	5%	-6%	0%	-1%
COc1ccc2c(c1)CCc1c(C(=O)N3CCCc4ccccc43)noc1-2	13µM*	14%	-18%	?	7%	2%
